# Most compounds without a hit are left out; they make up all but 0.35% or so of the library.
# Apoferritin bind = binds horse apoferritin like a general anesthetic | hit rate 0.074% among 350,000 | Potency, µM (titrated, usually from 77.5 µM), without a hit: at the highest dose activity change, negative = displacement, usual class: inhibitors | AID 485281 | P02791 | apoferritin/1-aminoanthracene competitive binding, fluorescence; further: nearly all actives have a fitted effect of over 20% in size
#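 Horse-spleen apoferritin (10 uM) in 50% saturated 1-aminoanthracene in PBS was incubated 10 min at room temperature with compound. Fluorescence (ex 380, em 535 nm) was normalized to free and bound 1-AMA, with concentration-response fitted by a four-parameter Hill equation.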
# GLS inhibitor = blocks human kidney-isoform glutaminase activity. O94925. GLS enzymatic activity, qHTS titration. Potency, µM (doses to about 45.5 µM), without a hit: top-dose activity change, negative = inhibition, hits mostly inhibitors. hit rate 0.21% among 410,000. AID 624170
# Target sequence (O94925 whole entry, looked up, canonical isoform): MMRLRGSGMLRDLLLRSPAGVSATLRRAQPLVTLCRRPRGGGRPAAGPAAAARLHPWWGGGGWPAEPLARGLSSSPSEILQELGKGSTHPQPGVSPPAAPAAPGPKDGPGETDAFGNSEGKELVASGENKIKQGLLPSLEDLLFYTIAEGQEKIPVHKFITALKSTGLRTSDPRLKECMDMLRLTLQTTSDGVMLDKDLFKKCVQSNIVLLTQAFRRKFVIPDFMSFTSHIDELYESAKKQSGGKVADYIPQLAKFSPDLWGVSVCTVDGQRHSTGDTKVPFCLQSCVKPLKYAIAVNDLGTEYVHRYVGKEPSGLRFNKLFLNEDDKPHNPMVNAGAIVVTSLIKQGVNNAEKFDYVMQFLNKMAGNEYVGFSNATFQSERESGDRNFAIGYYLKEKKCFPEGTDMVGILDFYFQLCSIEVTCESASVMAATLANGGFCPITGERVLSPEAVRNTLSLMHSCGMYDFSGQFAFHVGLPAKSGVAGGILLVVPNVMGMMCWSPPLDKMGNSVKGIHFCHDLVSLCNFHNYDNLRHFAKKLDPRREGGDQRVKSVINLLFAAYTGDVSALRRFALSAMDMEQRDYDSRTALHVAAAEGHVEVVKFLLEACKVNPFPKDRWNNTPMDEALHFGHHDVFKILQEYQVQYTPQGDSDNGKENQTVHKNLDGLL
#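 Coupled fluorescence readout: glutamate oxidase/HRP/Amplex Red detect glutamate formed by hKGA from L-glutamine (1 mM solution added). Buffer 45 mM KH2PO4 pH 8.2, 0.02% Tween-20; reads at t0 and 30 min RT.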
# MBNL1 CUG block = blocks human MBNL1 binding to CUG repeat RNA | AID 2675 | Q9NR56 | Potency, µM (highest dose often 57.5 µM), without a hit: top-dose activity change, negative = inhibition, actives largely listed as inhibitors | hit rate 0.036% among 280,000 | TR-FRET MBNL1-His/biotin-(CUG)12 binding, 665/545 ratio; active means well fitted inhibition curve with a large enough effect in the signal ratio, with a control signal flat, not every such curve was filed as active; inconclusive means small, poorly fitted or top-dose-only effect, or effect the other way, or a change in a side signal; inactive means no such curve, though single readings can be large or run the other way; the % refers to the signal ratio
#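 His-tagged MBNL1 binding to biotinylated (CUG)12 RNA was measured by TR-FRET using terbium anti-His antibody (0.055 ng/ul final) and streptavidin-XL665 (5 nM final). Compounds were titrated 92 nM to 58 uM; 60 min at room temperature.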
# B2AR arrestin = beta2AR (human) beta-arrestin recruitment activity | P07550 | beta-arrestin recruitment to beta2AR, cell-based reporter | Potency, µM (doses to about 46.1 µM), inactives show at the top dose activation, actives largely listed as activators | hit rate 0.02% among 330,000 | AID 492947;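 further: 0% = DMSO controls and full agonism = EC100 isoproterenol or metaproterenol; nearly all actives have a fitted effect of over 65% in size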
# BCR signal inh = chronic active BCR signaling inhibition | ABC-DLBCL IkBa-CBG/CBR reporter, luminescence ratio, 4 h | AID 493014 | hit rate 0.05% among 340,000 | Potency, µM (titrated, usually from 46.1 µM), for the others: at the top dose activity change, negative = inhibition, usual class: inhibitors; active means well fitted inhibition curve with a large enough effect in the signal ratio, with a control signal flat, not every such curve was filed as active; inconclusive means small, poorly fitted or top-dose-only effect, or effect the other way, or a change in a side signal; the % refers to the signal ratio;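 further: plate controls were basal doxycycline-induced cells for no effect and cells given 10 µM MG132 for full effect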
#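 Doxycycline induced both beetle luciferases in TMD8 lymphoma cells; IKK-driven degradation limits the IkappaBalpha-fused green signal, while red luminescence normalises for cell number and nonspecific effects. Compounds tested up to 46 uM, 4 hrs.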
# Numbers without * were called inactive; ? = inconclusive; . = no result given. Unless noted, the call rests on the fitted dose curve; in most records, active means well fitted curve in the direction sought with a large enough effect; inconclusive means small, poorly fitted or top-dose-only effect, or another doubt; inactive means no such curve, though single readings can be large; an effect the other way counts as inactive or inconclusive. Unless noted, on the % scale 0 is the no-effect control and ±100 the full control effect; potency means the concentration at half of the fitted maximal effect.
SMILES,Apoferritin bind,GLS inhibitor,MBNL1 CUG block,B2AR arrestin,BCR signal inh
CCCC(=O)O[C@]1(C(=O)CCl)[C@H](C)C[C@@H]2[C@H]3CCC4=CC(=O)C=C[C@]4(C)[C@@]3(F)C(=O)C[C@@]21C,.,3.8%,.,.,.
COc1ccc(NS(=O)(=O)c2cc(Br)cc3c2N(C(=O)C2CC2)CC3)cc1OC,-7.3%,4.3%,.,.,?
COc1ccccc1NS(=O)(=O)c1ccc2ccccc2c1,-8.0%,11.6%,4.2%,0.2%,-6.0%
CC1(C)SC(=S)N(/N=C/c2cccnc2)C1N(O)C(=O)Nc1ccccc1 (stereo unspecified),-18.7%,50.5%,3.9%,-0.3%,1.2%
CCN(CC)Cc1cc(O)c(CN(CC)CC)cc1O,-7.9%,15.8µM*,5.4%,0.2%,-5.2%
Oc1cccc(/C=N/N=C/c2cccc(O)c2O)c1O,?,3.55µM*,?,1.2%,?
Cc1ccc(C)n1Cc1ccc(C(=O)O)cc1,-3.1%,7.08µM*,15.5%,-0.3%,-10.8%
COc1ccccc1NC(=O)Cn1nc(-c2ccc3c(c2)OCCO3)ccc1=O,11.2µM*,-0.2%,?,-0.1%,?
COc1cc(C2Nc3cccc4cccc(c34)N2)cc(OC)c1OC(C)=O,7.7%,2.5%,20.9%,-0.4%,0.4%
Cc1cc(C(=O)N/N=C/c2ccc(O)c(O)c2O)c(C)n1-c1ccccc1,-22.9%,15.8µM*,-0.8%,-0.1%,7.1%
CC(=O)O[C@@H]1C(=O)O[C@H]2[C@@H]1OC(=O)[C@@H]2OC(C)=O,.,0.2%,.,.,.
Cc1ccc(-c2nnc(N3CCN(C(=O)c4cccs4)CC3)c3ccccc23)cc1,-5.8%,20µM*,.,-0.3%,0.4%
CC1NC(=O)NC1CCCCCC(=O)Nc1ccc(F)c(Cl)c1 (stereo unspecified),-8.5%,0.0%,.,-0.4%,0.3%
CC1(C)S[C@@H]2[C@H](NC(=O)Cc3ccccc3)C(=O)N2[C@@H]1C(=O)O,.,12.6µM*,.,.,.
CCOC(=O)C1CCCN(c2nc3ccccc3nc2C(C#N)C(=O)OCC)C1 (stereo unspecified),139.2%,17.4%,28.9%,0.3%,1.9%
CCOC(=O)C1CCN(c2nc3ccccc3nc2C(C#N)C(=O)NCCc2ccccc2)CC1 (stereo unspecified),14.1µM*,.,-8.8%,-2.0%,?
Clc1nccnc1N/N=C/c1ccc(Br)cc1,-2.9%,11.6%,?,0.1%,-12.7%
CC(=O)N1CCc2c(sc3c2c(=O)n(-c2ccccc2Cl)c(=O)n3C)C1,-2.8%,?,.,.,-6.8%
Cn1c(SCc2nn[nH]n2)nc2c1c(=O)n(Cc1ccccc1Cl)c(=O)n2C,112.6%,11.2µM*,-9.8%,0.1%,0.3%
Cc1cccc(C(=O)NC2C(=O)NNC2c2ccc(Cl)cc2)c1 (stereo unspecified),-9.3%,7.94µM*,?,-0.2%,?
O=[N+]([O-])c1cc(Cc2ccccc2)cc(C=Nc2ccc(N3CCOCC3)cc2)c1O,-5.0%,?,7.0%,0.1%,-2.6%
CCc1ccc(C(=O)COC(=O)CNC(=O)Cc2ccccc2)cc1,?,2.1%,-9.4%,0.5%,4.7%
CCc1ccc(CNC(=O)c2cnc3sc(N4CCCC4)nn3c2=O)cc1,-0.6%,2.9%,.,.,.
COC(=O)CCC(=O)OC1(C)C(=O)C=C2C=C(c3ccsc3)OC=C2C1=O (stereo unspecified),.,12.6µM*,.,.,.
C=C(C)C(=O)Nc1cccc(C2=NOC3(C2)C[C@@H](C(N)=O)N(C(=O)c2ccc(Cl)cc2)C3)c1 (stereo partly specified),-0.5%,10µM*,-7.7%,-1.1%,-6.8%
SMILES,Apoferritin bind,GLS inhibitor,MBNL1 CUG block,B2AR arrestin,BCR signal inh
c1ccc2c(CCC3CCNCC3)c[nH]c2c1,.,17.2%,.,.,.
O=C(Nc1nccs1)c1ccc(S(=O)(=O)NCc2cccs2)cc1,-23.4%,2.3%,-8.9%,-0.4%,-2.3%
Cc1cc(/C=N/NC(=O)c2ccncc2)c(C)n1-c1ccccc1,-10.7%,-14.6%,7.7%,0.3%,-4.5%
O=C(CCC(=O)c1cccs1)OCC(=O)c1ccc(Cl)s1,28.2µM*,-0.3%,14.4%,-0.5%,2.1%
COc1ccc(-c2cc(=O)oc3c(O)c(O)ccc23)cc1,-8.0%,4.47µM*,?,0.0%,-2.9%
CCOc1ccc(-c2nc3c(C#N)c[nH]n3c2NC2CCCCC2)cc1,-9.5%,12.6µM*,.,.,.
CCc1oc(C(=O)O)cc1CN(CC)CC,-7.8%,0.5%,2.0%,.,.
COc1ccccc1-c1nnc(Nc2nc3c(OC)cccc3s2)o1,11.0%,-4.0%,?,0.4%,?
C=C(C)C(=O)Nc1cccc(C2=NOC3(C2)C[C@H](C(N)=O)N(C(=O)COc2ccc(Cl)cc2)C3)c1 (stereo partly specified),-4.6%,10µM*,-2.8%,0.0%,1.4%
CC1CCCCN1c1ccc(N)cc1C(N)=O (stereo unspecified),-19.1%,2µM*,1.0%,0.1%,?
CC1(C)SC2C(C(=O)O)N=C(Cc3ccccc3)N2C1C(=O)O (stereo unspecified),.,15.8µM*,.,.,.
COc1cc(CN(C(=O)c2cccc(C)c2)c2ccccn2)cc(OC)c1OC,-4.9%,4.1%,.,.,.
COCC1=C(C(=O)OC(C)OC(=O)OC(C)C)N2C(=O)C(NC(=O)/C(=N/OC)c3csc(N)n3)[C@H]2SC1 (stereo partly specified),.,-1.6%,.,.,.
Cc1cc(C=O)c(C)n1-c1cc(C(=O)O)cc(C(=O)O)c1,-2.5%,17.8µM*,0.5%,3.7%,-0.9%
CC1(C(=O)Nc2ncc(Cc3ccc(Br)cc3)s2)Cc2ccccc2C(=O)O1 (stereo unspecified),-13.2%,0.0%,.,.,.
COc1cccc2sc(NN)nc12,?,14.1µM*,7.9%,-0.1%,?
CC1Cc2ccccc2N1C(=O)CSc1ccccc1 (stereo unspecified),6.31µM*,-3.5%,6.9%,-3.2%,?

# Compound activity as filed in PubChem BioAssay.
